Compound activity (PubChem BioAssay)
Shown are actives, neighbours in structure and some others; about 4.8% of the full set was active somewhere.
DAX1 inh-1: inhibitors of human orphan nuclear receptor DAX1 (NR0B1) | P51843 | HEK293 Gal4-DAX1 luciferase reporter, luminescence | inhibition, % at 6.75 µM | 340,000 tested, 0.99% active | AID 504766;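 active = inhibition above the mean over all tested compounds plus 3 SD, cut at about 4.2% in these data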;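 also: inhibition shows as a rise in luminescence from relieved DAX1 repression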
Target sequence (P51843 207-470 limits assumed): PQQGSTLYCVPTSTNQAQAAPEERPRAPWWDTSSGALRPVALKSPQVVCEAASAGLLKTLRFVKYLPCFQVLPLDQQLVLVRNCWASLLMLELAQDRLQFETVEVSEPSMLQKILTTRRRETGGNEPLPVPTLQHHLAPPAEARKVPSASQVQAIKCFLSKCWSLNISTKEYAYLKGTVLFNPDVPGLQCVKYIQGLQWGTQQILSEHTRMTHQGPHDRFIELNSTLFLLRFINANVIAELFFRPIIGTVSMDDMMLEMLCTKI
ssDAF12 agonist: activates DAF-12 receptor from parasite S. stercoralis; activation, % at 6.8 µM; HEK293 ssDAF-12/GRIP1 lit1-tk-luc reporter, luminescence; % of 3 µM dafachronic acid response; 370,000 tested, 1% active;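 active = activation above the mean over all tested compounds plus 3 SD, cut at about 0.9% in these data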
SMARCA2 activ: increases SMARCA2 function in MMTV reporter cells; activation, % at 9.1 µM; MG213 cells, MMTV-luciferase reporter, dexamethasone, overnight; 370,000 tested, 1% active; in the data active = activation above about 7.8%
DAX1 inh-2: blocks DAX1 repression of SF-1 activated StAR promoter; HEK293T StAR-luciferase reporter, SF-1/DAX-1 repression relief; inhibition, % at 6.8 µM; 370,000 tested, 1.1% active; AID 652010;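 active = inhibition above the mean over all tested compounds plus 3 SD, cut at about 3.6% in these data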;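 also: higher inhibition means more luminescence from relief of DAX-1 repression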
hcDAF12 agonist: activators of H. contortus DAF-12 nuclear receptor; HEK293 hcDAF-12 lit1-tk-luc reporter, luminescence; 0% DMSO, 100% Δ7-dafachronic acid; activation, % at 6.8 µM; 370,000 tested, 1.4% active; AID 652067;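 active = activation above the mean of all tested compounds plus 3 SD, cut at about 5.5% in these data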
hgDAF-12 ag: hgDAF-12 agonism, primary luciferase screen | HEK293 GAL4-hgDAF12 UAS-luciferase reporter, agonist luminescence; normalized to butyrate control | activation, % at 6.8 µM | 370,000 tested, 1.8% active | AID 687014;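 active = activation above a cutoff set at the mean of all screened compounds plus 3 SD, cut at about 10% in these data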
Of the large screens only hits and unclear results are named; the others gave an inactive call.

O=C(NC1CCCCN(Cc2ccc(OC(F)(F)F)cc2)C1=O)c1ccc2ccccc2c1 (stereo not drawn)	none (no result: DAX1 inh-1)
CC(=O)Nc1cccc(NC(=O)c2cc3ccccc3o2)c1	none
CC(C)CNC(=O)C1(C)CCCN1C(=O)CCc1cccs1 (stereo not drawn)	none (no result: DAX1 inh-1)
CCOC(=O)C1CC2=C(CCCC2=O)NC1=O (stereo not drawn)	none
O=[N+]([O-])c1cc(C=Nc2ccc3ccccc3c2)ccc1Br	ssDAF12 agonist 1.2
COc1ccc(C(=O)NC2CCCc3c2cnn3-c2cc(F)cc(F)c2)c(OC)c1OC (stereo not drawn)	none
COc1cc2cc(CCCOC(=O)CCC(=O)O)oc(=O)c2cc1OC	none
CC(C)c1ccc2[nH]c3c(c2c1)[C@@H]1CCN2C(=O)CCC[C@H](C3)[C@H]12	none
CC(=O)c1ccc(NC(=O)CSc2nc(N3CCOCC3)nc(N3CCOCC3)n2)cc1	DAX1 inh-2 4.1
COc1ccc(C(=O)NC2CCCCCC2)cc1S(=O)(=O)N1CCCc2ccccc21	none
CCc1c(C(=O)Nc2cc(C)ccc2OC)[nH]c(C)c1C(C)=O	hcDAF12 agonist 5.6
Cc1cc(C)cc(OC(C)CCN2CCC(C(O)(c3ccccc3)c3ccccc3)CC2)c1 (stereo not drawn)	none (no result: DAX1 inh-1)
Cc1cc(NC(C)c2ccccc2)n2ncc(-c3ccccc3)c2n1 (stereo not drawn)	DAX1 inh-1 4.7
O=[N+]([O-])c1ccc(C2Nc3cccc4cccc(c34)N2)cc1	ssDAF12 agonist 1.6
CCOC(=O)c1c(SCCN2CCCC2)n(-c2ccccc2)c(=S)n(-c2ccccc2)c1=O	none
COc1ccccc1CNc1nc(C)c(C(=O)N(C)C)s1	none
Cc1ccc(NC(=O)CSCC(=O)NC2=NCCS2)cc1	none
CC(=O)C1=C(C)N(c2ccccc2)C(=O)C1(NS(=O)(=O)c1ccc(N)cc1)C(F)(F)F (stereo not drawn)	ssDAF12 agonist 1.5, hcDAF12 agonist 5.6
CC(C)COc1ccc(-c2nnc(-c3ccco3)o2)cc1	DAX1 inh-2 3.7
COC(=O)C(Cc1c[nH]c2ccccc12)NC(=O)c1ccccc1Br (stereo not drawn)	ssDAF12 agonist 1.1
O=C(NCCN1C(=O)S/C(=C/c2cccnc2)C1=O)C1=NN(c2ccccc2)C(=O)CC1	none
Cc1ccc(CNC(=O)CSCc2ccccc2F)cc1	hgDAF-12 ag 12.9
O=C(N/N=C/c1ccc2ncccc2c1)c1ccco1	DAX1 inh-2 4.2
CN[C@@H](CO)C(=O)NC[C@H]1O[C@@H](n2cc(C)c(=O)[nH]c2=O)C[C@@H]1O	none
CCCCc1ccc(NC(=O)C2CCCO2)cc1 (stereo not drawn)	hgDAF-12 ag 11.1
CN(C)C1=NCCN1CC1CCCC1	ssDAF12 agonist 1.2
CCCC1CCC(c2nc(-c3cccnc3)no2)CC1 (stereo not drawn)	DAX1 inh-1 4.7
CC(C)NC(=O)CSc1nc(-c2ccccc2)cs1	DAX1 inh-1 4.7, hgDAF-12 ag 11
Cc1cccc(S(=O)(=O)N(C)C[C@H]2OCc3cnnn3CCCC(=O)N([C@H](C)CO)C[C@H]2C)c1	DAX1 inh-1 4.4
CCOC(=O)[C@]12CCCC=C1N(Cc1ccco1)C(=O)[C@H](CC(=O)N1CCN(C(=O)c3ccco3)CC1)C2	none (no result: DAX1 inh-1)
CCC(C)[C@H](NC(=O)C1CC(=O)N(c2ccc(OC)cc2)C1)C(=O)NC1CCCC1 (stereo partly drawn)	SMARCA2 activ 8.0
C/C=C/c1ccc(OCC(=O)OCc2csc(CC(=O)Nc3ccccc3C)n2)c(OC)c1	DAX1 inh-1 5.9
Cc1ccc(OCc2cc(C(=O)N(C)C3CCCc4ccccc43)no2)cc1C (stereo not drawn)	hcDAF12 agonist 5.8, hgDAF-12 ag 11
O=C(NNc1nc2cc3c(cc2s1)OCCO3)c1ccccc1	none
CCN1CCN(c2ccc(S(=O)(=O)N3CCOCC3)cc2NC(=O)c2ccc(C(F)(F)F)cc2)CC1	DAX1 inh-1 5.9
CCOc1ccc2nc(/N=C/c3c(C)[nH]n(-c4ccccc4)c3=O)sc2c1	ssDAF12 agonist 0.9
C/C(=N\NC(=O)CNC(=O)C1COc2ccccc2O1)c1ccco1 (stereo not drawn)	none
O=C(Nc1ccc(Br)cc1)c1ccc2c(c1)OCO2	hcDAF12 agonist 6.5, hgDAF-12 ag 13
Cc1ccc(-n2c([O-])nc(-[n+]3ccccc3)c2C=O)cc1	none
COc1ccc(/C=N/NC(=S)Nc2c(C)n(C)n(-c3ccccc3)c2=O)cc1OC	DAX1 inh-1 5.4
COc1ccc(-c2nc(C#N)c(NCc3ccc(F)cc3)o2)cc1OC	none
O=C(CCCc1nc2ccccc2s1)NC(c1ccccc1)c1ccccc1	SMARCA2 activ 7.9
